For this assay, the system named is HL-60(TB) leukemia. The assay is described as follows: NCI-60 one-dose screen, 48 h (100 = growth as untreated, 0 = no growth, -100 = all killed). The conditions noted are these: 10 µM unless noted.

Our source for the growth values is PubChem BioAssay (NCI).

This is part of a sample that, as a whole, favours compounds with a hit. Of some 83,000 tested, about 20% had one in any assay.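 Results are percent growth after 48 hours of single-concentration exposure. 100 means growth as in untreated cells, lower positive values show inhibition; negative values down to -100 show cell death.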 Values without a mark were called inactive. The source made the active and inactive calls. How the source made its calls: active means growth percent below 10; inactive means the rest.

Consider `C=CCN(CC#N)CC=C`, for which the growth was 106%. For `CN1CCN(CCOc2ccc(-c3cnc4c(-c5ccc(C(F)(F)F)cc5)cnn4c3)cc2)CC1` the value was -32.5% (active); for `CC(C)(C)c1ccc(CCO)cc1`, 86.6%. The same measure for `Cc1csc(NC(c2ccccc2)c2c(C)nc3ccccn23)n1` (centres undefined): 111%; for `NC[C@H](O)c1ccc(O)c(O)c1`: 98.8%. Turning to `CCCCN(CCCC)c1ccc(C(=N)c2ccc(N(C)C)cc2)cc1`, the growth is -55.1% (active).

Regarding `OCCN1CCN(c2nc(Nc3ccc(-c4nc5ccccc5[nH]4)cc3)c3cn[nH]c3n2)CC1`, the growth is -65.8% (active).

With `O=C(CCn1cnc2c(cc(-c3ccccc3)n2-c2ccccc2)c1=O)Nc1ccc(F)cc1`, the growth was 86.6%. For `C/C(=N\NC(=S)Nc1ccccc1)c1ccccn1` the value was 3.23% (active). Take `COC(=O)c1ccc2c(c1)Oc1ccc(Cl)cc1-c1cc(C)nn1-2`: the growth is 103%.

Turning to `Cc1ccc2cnc(N)c(C#Cc3cc(C(=O)Nc4ccc(CN5CCN(C)CC5)c(C(F)(F)F)c4)cnc3C)c2c1`, the growth was 30%. Turning to `O=c1[nH]c(O)c(/C=C2/C=Nc3ccccc32)[nH]1`, the growth is 35.4%. The same measure for `O=C1/C(=C/c2ccc(Cl)cc2Cl)CN(S(=O)(=O)c2ccccc2)C/C1=C\c1ccc(Cl)cc1Cl`: 11%. Consider `O=C(N/N=C1\SCC(=O)N1c1ccccc1)c1cc(-c2cc3ccccc3o2)nn1-c1ccccc1`, for which the growth was 112%. For `C=C1C(=O)O[C@H]2[C@H]1CC/C(CNC(=O)c1cccc3ccccc13)=C\CC[C@@]1(C)O[C@@H]21` the value was -23.9% (active). For `COc1cc2c(cc1OCCCCCCN1CCN(c3ncnc4ccccc34)CC1)N=CC1CCCN1C2=O` (centres undefined) the value was -43.3% (active). For `COc1ccc(-c2nc(SCCC(C)C)nc(N/N=C(/C)c3ccc(N)cc3)c2C#N)cc1` the value was 83.8%; for `O=C(NCCO)Nc1ccc(-c2nc(N3CCOCC3)c3cccn3n2)cc1`, 24.2%.

Take `CCN1C(=O)C(C)C=C(C)C=C1C` (centres undefined): the growth was 94.4%.

For `N#Cc1c(-c2ccccc2)nc(SCC(=O)N2CCOCC2)[nH]c1=O`, the growth is 55.9%. In the case of `O=S(=O)(Cc1ccccc1)c1nc2ccccc2s1`, the growth was 16.9%. The same measure for `Cc1cccc(CC(=O)c2ccccc2)n1`: 86.9%; for `COc1cc(-c2cc(/C=C/C(=O)c3ccc4c(c3)OCO4)[nH]n2)cc(OC)c1OC`: 91.3%; for `CN1CCN(C(=S)S)CC1`: 111%. The same measure for `COc1c2ccoc2c(/C=C/C=O)c2oc(-c3ccccc3)cc(=O)c12`: 7.67% (active); for `COc1ccc(Cl)cc1NC(=O)c1cc2c([nH]1)-c1nc(NC(=O)C(C)C)sc1CC2`: 90.9%; for `COC(=O)c1nc(-c2ccccc2)oc1S(=O)(=O)n1nc(C)cc1N`: 7.17% (active). The same measure for `c1cc2ccc3cc2cc1CNCCOCCNCc1ccc2ccc(cc2c1)CNCCOCCNC3`: 15.9%; for `COc1cc(OC)cc(C2CC(=O)Nc3c2c(C)nn3-c2nc3ccccc3[nH]2)c1` (centres undefined): 9.31% (active); for `CC(C)[C@H]1COC(=O)N1[C@@H]1C(=O)N([C@@H](CCC(=O)N2CCN(C3CCCC3)CC2)C(=O)N[C@@H]2CCCc3ccccc32)[C@@H]1/C=C/c1cccc(Cl)c1`: 5.13% (active). `C#CC[C@@H]1C[C@]2(C)[C@H]3CC=C4[C@H]5[C@@H](C)[C@H](C)CC[C@]5(C(=O)NCCCN5CCN(CCCN)CC5)CC[C@@]4(C)[C@]3(C)CC[C@H]2C(C)(C)[C@H]1OC(C)=O`: the growth was -55.9% (active). The same measure for `CC(=O)O[C@H]1CC[C@]2(C)[C@H]3CC=C4[C@@H]5CC(C)(C)CC[C@]5(C(=O)N5CCN(CCC#N)CC5)CC[C@@]4(C)[C@]3(C)CC[C@H]2C1(C)C`: 12.9%; for `COc1ccc(-c2nc(SC)nc(N3CCOCC3)c2C#N)cc1`: 94%; for `COCCCNC(=O)c1nnn2c1nc(N)c1cc(Cl)ccc12`: 93.7%. The same measure for `Cc1ccc(NCN2C(=O)c3ccccc3C2=O)c(C)n1`: 97.8%.

For the molecule `c1ccc(-c2nnc(-c3c[nH]c4ncccc34)s2)cc1`, the growth was 98.4%. Take `CCCSc1nc(N)nc2nc[nH]c12`: the growth was 74.6%. For `CCN1C(=O)N(CC)C2C1NC(=S)N2/N=C/c1ccc(C(F)(F)F)cc1` (centres undefined) the value was 78.8%; for `C=C1c2c(C)nn(-c3ccc(N)cc3)c2N(C)C23CC1C1(C)c4c(C)nn(-c5ccc(N)cc5)c4N(C)C(C)(CC12)C3` (centres undefined), 55.7%.
